Source: PubChem BioAssay AID624256 (NMMLSC, 2012)
Values joined by “and” are separate entries in the source; they are usually repeats but may differ in a detail not shown here. Identical values can stand only once. Hit rate of the full screen: of about 360,000 compounds, about 3,700 (1%) were called active. Inconclusive results (about 2%) are left out.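 The calls were made as follows: active = normalized GFP-positive differentiation at or above the plate's own cutoff, the solvent-only control mean plus 3 SD; inconclusive = no clear call, values can overlap the other calls; inactive = the rest.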 The entries come from a sample that favours actives as a whole.

Experiment: HoxA9-arrested leukemia cell differentiation promoters – flow cytometry, MLPCN library, primary screen (AID 624256);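 as to GFP+ MAC1+ double positive: cells exposed to compound for four days before flow analysis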;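 as to normalized GFP-positive differentiation: cells exposed to compound for four days before flow analysis; 0% = DMSO wells and 100% = fulvestrant positive control at 5 µM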
Settings: ER-HoxA9 myeloid progenitors, lysozyme-GFP differentiation, at 10 µM; GFP+ MAC1+ double positive: measured here: differentiation confirmed by MAC1 staining, stronger effect = higher value; normalized GFP-positive differentiation: stronger effect = higher value

| SMILES | GFP+ MAC1+ double positive | outcome | normalized GFP-positive differentiation |
| --- | --- | --- | --- |
| CC1CCCC(NC(=O)c2cc(S(=O)(=O)N3CCCCC3)ccc2Cl)C1C (configuration not stated) | 1.2% | inactive | – |
| CCCNC(=O)c1cc2c(c(-c3cccc(-c4ccc(C#N)cc4)c3)n1)[C@@H](CCO)N(C(=O)CC)C2 | 0.7% | inactive | – |
| COc1ccc(-c2nc3cnccn3c2NC2CCCCC2)cc1-c1cccc(Cl)c1 | 2.8% and 1.8% | inactive | – |
| CCCCn1c(N)c(N(CCOC)C(=O)c2cccc(S(=O)(=O)N(C)c3ccccc3)c2)c(=O)[nH]c1=O | 1.3% | – | 16.7% (active) |
| O=C(c1ccc(C(F)(F)F)cc1)N1CCC(=O)N([C@H](COCc2ccccc2)Cc2ccccc2)CC1 | 0.6% | inactive | – |
| CCc1nc2ccc(C(=O)NC3CCN(Cc4ccccc4)CC3)cn2c1N(CC)CCOC | 1.3% | inactive | – |
| COC(=O)C1=CN(c2c(C)cc(C)cc2C)C(N)=C(C#N)C1c1cccc(F)c1 (configuration not stated) | 1.5% | inactive | – |
| O=C(Nc1cccc(C(F)(F)F)c1)c1ccc(N2CCNCC2)c([N+](=O)[O-])c1 | 0.4% | inactive | – |
| Nc1nc2c(ncn2[C@@H]2O[C@H](CNS(=O)(=O)N3CCc4ccccc4C3)[C@@H](O)[C@H]2O)c(=O)[nH]1 | 0.7% | inactive | – |
| COc1ccc2nc(-c3ccccn3)ccc2c1 | 0.3% | inactive | – |
| CCC(=O)N1Cc2cc(C(=O)NCc3cccc(F)c3)nc(-c3cccc(C4=CCCC4)c3)c2[C@H]1CCO | 0.5% | inactive | – |
| Cc1cc(C(=O)N2CCCC2(C)C(=O)O)c(C)o1 (configuration not stated) | 1.3% | inactive | – |
| CC(C)CNC(=O)COC(=O)/C=C/c1ccccc1[N+](=O)[O-] | 4.9% | – | 14.3% (active) |
| Cc1cc(O)c(C2(O)C(=O)Nc3ccccc32)cc1C (configuration not stated) | 0.4% | inactive | – |
| COc1ccc(NC(=O)Nc2ccc3c(c2)C(=O)N([C@H](C)CO)C[C@H](C)[C@@H](CN(C)C(=O)Nc2ccc4c(c2)OCO4)O3)cc1 | 2.5% | inactive | – |
| CO/N=C/CC(=O)c1ccc(OC)cc1 | 0.8% | inactive | – |
| O=C(CN1CCN(c2ccc(Cl)cc2)CC1)c1ccccc1 | 0.3% | inactive | – |
| O=C(Nc1ccc(F)cc1)C(CCc1ccccc1)N1CCN(CC(=O)N2CCCC2)CC1 (configuration not stated) | 1.3% | inactive | – |
| CCCCN(C=O)c1c(CC)nc2c(OCCC3CCCCC3)cccn12 | 0.7% | inactive | – |

| SMILES | GFP+ MAC1+ double positive | outcome | normalized GFP-positive differentiation |
| --- | --- | --- | --- |
| COc1cc(OC)cc(C(=O)NCCCn2ccnc2)c1 | 0.7% | inactive | – |
| Nc1cccc(-c2cncc(N3CCN(Cc4ccccn4)CC3)n2)c1 | 0.8% | inactive | – |
| Cc1nccn1-c1ccc(NC(=O)[C@H]2O[C@@H](n3ccc(=O)[nH]c3=O)[C@H](O)[C@@H]2O)cc1 | 1.7% | inactive | – |
| CCS(=O)(=O)c1cc([N+](=O)[O-])c(Sc2ccccc2N)s1 | 1.1% | – | 150% (active) |
| COc1ccc(-c2nc3cc(C)ccn3c2NC2CCCCC2)cc1SC1CCCCC1 | 2.4% and 7.4% | – | 300% (active) and 217% (active) |
| COC(=O)[C@@]12C[C@@H](CC(=O)NCCCCc3ccccc3)C(=O)N(Cc3ccccc3)C1=CCC(C)(C)C2 | 3.1% | inactive | – |
| CCOc1ccc(Cn2nnc(C(=O)Nc3ccc(OC)cc3OC)c2N)cc1 | 12.5% | – | 38% (active) |
| Cc1nc2c(OCc3ccc(Cl)cc3)cccn2c1N(C)Cc1cccs1 | 0.4% | inactive | – |
| CC(=O)N(CCCN(C)C)c1nc2ccc(C)cc2s1 | 0.6% | – | 33.5% (active) |
| CCOC(=O)[C@]12CCC=C1N(Cc1ccccc1)C(=O)[C@H](CC(=O)N1CCCC1)C2 | 0.9% | inactive | – |
| CC1(C(=O)NCc2ccccc2)CSCC(=O)N1CCCN1CCOCC1 (configuration not stated) | 4% | inactive | – |
| Cc1ccc(S(=O)(=O)N2CCN(c3ccccc3)CC2)cc1C | 0.5% | inactive | – |
| FC(F)(F)Oc1ccccc1C(c1nnnn1C1CCCCC1)N1CCN(C/C=C/c2ccccc2)CC1 (configuration not stated) | 1.6% | inactive | – |
| COc1ccc(N2c3ccccc3CN(Cc3ccccc3)[C@@H](C)[C@H]2Cc2ccc(-c3ccccc3)cc2)cc1 | 3% | inactive | – |
| CCc1c(-c2ccc(F)cc2)ncn1Cc1cccc(-c2ccccc2)c1 | 3.4% | inactive | – |
| O=C(O)Cc1ccc(NCc2ccccc2Cl)cc1 | 0.6% | inactive | – |
| CN(Cc1ccccc1F)c1cc2c(c3c1ccn3C)C1CCC2O1 (configuration not stated) | 2.1% | inactive | – |
| Cc1cccn2c(=O)c(/C=C3\SC(=S)N(CC(C)C)C3=O)c(NCCCOC(C)C)nc12 | 6% | – | 235% (active) |
| O=C(NCc1ccccn1)[C@@H]1CCCN1C(=O)[C@@H]1CCCN1C(=O)c1ccccc1 | 1.4% | inactive | – |

| SMILES | GFP+ MAC1+ double positive | outcome | normalized GFP-positive differentiation |
| --- | --- | --- | --- |
| CCOC(=O)C(C(=O)OCC)C(C#N)c1ccccc1 (configuration not stated) | 3.3% | – | 9.91% (active) |
| CC(C)c1cccc(C(C)C)c1Nc1cn[nH]c1 | 0.2% | inactive | – |
| CC(C)C[C@@H](COCc1ccc(Cl)cc1)N1CCN(C(=O)c2ccc(Cl)cc2Cl)CCC1=O | 0.8% | inactive | – |
| O=C1NC[C@H](CCCCN2CCN(CCc3ccccc3)C(=O)C2=O)N(CC2CCCCC2)C1=O | 0.5% | inactive | – |
| CCc1noc(C)c1C(=O)N1CCCC(N2CCN(c3ccc(F)cc3)CC2)C1 (configuration not stated) | 5.3% | – | 46.7% (active) |
| COc1ccc(C(=O)C[n+]2ccc(N)c(C)c2C)cc1 | 10.1% | – | 39.6% (active) |
| CC(=O)N1C[C@@H](CO)[C@@H](N(C)C(=O)c2ccco2)C[C@H]1c1ccccc1 | 0.1% | inactive | – |
| CCN(CC)C(=O)C1CCCN(Cc2cccc(Cl)c2)C1 (configuration not stated) | 1% | inactive | – |
| COC(=O)[C@]12CCCCC=C1N(Cc1cccc3ccccc13)C(=O)[C@H](CC(=O)N1CCOCC1)C2 | 0.7% | inactive | – |
| CCOC(=O)[C@]12CCC=C1N(Cc1cccc3ccccc13)C(=O)[C@H](CC(=O)NCc1cccc(C(F)(F)F)c1)C2 | 0.3% | inactive | – |
| Nc1c(C(=O)c2cccs2)sc2nsc(SCCN3CCCCC3)c12 | 6% | – | 344% (active) |
| Cc1ccc(Cc2c(-c3ccc(Cl)cc3)nc3c4ccccc4ccn23)cc1 | 0.4% | inactive | – |
| COCCn1c(=S)[nH]c2cc(C(=O)NCCc3ccc(OC)c(OC)c3)ccc2c1=O | 2.7% | inactive | – |
| COc1ccc(C(C(=O)Nc2c(C)cccc2C)N2CCN(c3ccc(C)cc3)CC2)cc1 (configuration not stated) | 2% | inactive | – |
| CN=c1scc(-c2cc(OC)ccc2OC)n1/N=C/c1c(C)[nH]c2ccccc12 | 1.2% | inactive | – |
| O=C(NC1CCCCC1)C(c1cc2ccccc2o1)n1c(=O)c(-c2ccco2)nc2ccccc21 (configuration not stated) | 5.6% | inactive | – |
| CCc1nc2ccc(C(=O)NCc3ccc(OC)cc3)cn2c1N(CC)Cc1cccc(Br)c1 | 1.1% | inactive | – |
| COc1ccccc1C(=O)Nn1c(-c2cccs2)nc2ccccc2c1=O | 0.5% | inactive | – |
